Assay results taken from publication PMC4336329 (PLoS ONE, 2015).
The whole screen tested about 310,000 compounds, of which about 14,000 (4.5%) showed an effect of 50% or more. Effects have a minus sign here. For the sample, strong results were picked, then their nearest neighbours and some compounds at random.

Molecular target: human ether-à-go-go-related gene (hERG) potassium channel (human, UniProt Q12809)
Test: primary screen, population patch clamp on CHO cells stably expressing hERG; higher = less effect of the substance
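Also: peak tail current of the secondary pulse compared with the same well before compound.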

Chain of human ether-à-go-go-related gene (hERG) potassium channel (Q12809 whole entry, looked up): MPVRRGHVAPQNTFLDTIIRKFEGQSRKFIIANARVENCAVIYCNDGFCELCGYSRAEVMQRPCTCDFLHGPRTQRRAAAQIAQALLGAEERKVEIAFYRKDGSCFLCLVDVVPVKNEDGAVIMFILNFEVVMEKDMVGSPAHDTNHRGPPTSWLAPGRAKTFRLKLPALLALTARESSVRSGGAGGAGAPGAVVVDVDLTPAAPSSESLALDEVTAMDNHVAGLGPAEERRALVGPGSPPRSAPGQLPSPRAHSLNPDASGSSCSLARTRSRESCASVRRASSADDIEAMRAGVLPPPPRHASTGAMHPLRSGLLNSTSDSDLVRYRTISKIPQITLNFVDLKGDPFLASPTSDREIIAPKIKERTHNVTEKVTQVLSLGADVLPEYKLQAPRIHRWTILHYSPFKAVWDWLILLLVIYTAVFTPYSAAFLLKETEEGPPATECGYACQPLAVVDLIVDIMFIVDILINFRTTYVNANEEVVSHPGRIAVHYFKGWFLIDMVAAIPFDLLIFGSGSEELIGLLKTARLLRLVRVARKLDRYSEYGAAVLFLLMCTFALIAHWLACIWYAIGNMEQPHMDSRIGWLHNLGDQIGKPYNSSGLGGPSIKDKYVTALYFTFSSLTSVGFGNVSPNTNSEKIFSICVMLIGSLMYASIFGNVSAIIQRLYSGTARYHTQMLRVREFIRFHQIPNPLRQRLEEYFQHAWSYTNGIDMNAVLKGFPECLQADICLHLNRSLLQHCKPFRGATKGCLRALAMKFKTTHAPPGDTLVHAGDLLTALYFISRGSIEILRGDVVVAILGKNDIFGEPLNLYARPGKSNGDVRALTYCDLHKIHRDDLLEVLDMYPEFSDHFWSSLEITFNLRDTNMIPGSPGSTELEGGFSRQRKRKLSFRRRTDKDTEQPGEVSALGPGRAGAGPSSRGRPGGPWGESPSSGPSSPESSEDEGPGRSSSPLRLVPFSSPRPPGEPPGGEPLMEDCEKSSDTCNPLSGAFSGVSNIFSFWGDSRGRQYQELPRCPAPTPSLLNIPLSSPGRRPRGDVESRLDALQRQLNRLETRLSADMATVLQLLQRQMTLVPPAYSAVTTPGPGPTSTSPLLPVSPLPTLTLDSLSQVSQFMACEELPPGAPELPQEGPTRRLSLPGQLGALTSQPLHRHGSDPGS

| Structure (SMILES) | hERG current change (%, negative = inhibition) at 10uM [%] |
| --- | --- |
| O=C(CN1CCN(Cc2ccccc2)CC1)NCc1ccc(Cl)cc1 | -61.1 |
| O=C(COc1cccc(Br)c1)Nc1ccc(N2CCOCC2)cc1N1CCOCC1 | -50.6 |
| CCOC(=O)N1CCC(NC(=O)COc2cc(=O)n(C)c3ccccc23)CC1 | 6.6 |
| CN1/C(=C/C2CC(=O)NC2=O)C(C)(C)c2ccccc21 (stereo not shown) | 3.26 |
| O=C(O)Cn1nc(C(F)(F)F)c2c1CCC2 | 20.4 |
| COc1ccccc1C(=O)N(CCN(C)C)c1nc2cc(C)cc(C)c2s1.Cl | -82 |
| Cc1ccc(C(C)C)c(OCc2nnc(SCC(=O)Nc3ncc(C)s3)n2C)c1 | -4.11 |
| Cc1cc(-n2cccn2)ccc1CN1CCN(CC(C)C)C(CCO)C1 (stereo not shown) | -45.5 |
| O=C(CN(C1CCCCC1)S(=O)(=O)c1ccc(Br)cc1)NCc1ccncc1 | -72.9 |
| CCOC(=O)c1sc(=S)n(C)c1C | 12 |
| COc1ccc(CCNC(=O)c2cc3c(=O)n4cccc(C)c4nc3n(CCCN3CCOCC3)c2=N)cc1 | -76.2 |
| O=C(O)c1cccc(CSc2nc(-c3ccc(Cl)cc3)cc(C(F)(F)F)n2)c1 | -0.199 |
| COc1ccc(Cc2noc(CN3CCNC(=O)CC3)n2)cc1OC | 6.36 |
| Cl.OCCCN1CCN(CCCOc2ccccc2-c2ccccc2)CC1 | -69.6 |
| Cc1ccc(C)c(NC(=O)CN(C)C(=O)[C@@H](NC(=O)c2ccc(C(C)(C)C)cc2)C(C)C)c1 | -16.5 |
| Oc1ccc(-c2nnc(SCc3ccccc3)o2)cc1 | -8.15 |
| COC(=O)c1cccc(NC(=O)CSc2nnc(COc3ccccc3)n2C)c1 | -7.84 |
| COc1ccc(NC(=O)CC2(CC(=O)O)CCCC2)cn1 | 16.7 |
| Cc1ccc(-c2nnc(Nc3ccc4c(c3)nc(C)n4C)c3ccccc23)cc1 | 5.03 |
| CCCc1cc(N2CCCC(C(=O)Nc3c(OC)cccc3OC)C2)n2ncnc2n1 (stereo not shown) | -10.7 |
| O=C(Nc1ccc(Cl)cn1)c1ccc(Br)c(S(=O)(=O)N2CCCCC2)c1 | 18.7 |
| CC(C)CC(NC(=O)CCC(=O)OCC(=O)[C@@]1(O)CCC2[C@@H]3CCC4=CC(=O)C=C[C@]4(C)C3[C@@H](O)C[C@@]21C)C(=O)O (stereo partly shown) | 0.23 |
| Cc1ccc(C)c(C(=O)CN2C(=O)NC3(CCC(C)CC3)C2=O)c1 (stereo not shown) | -18.3 |
| CCOC(=O)C1(CC2CC2)CCN(C(=O)c2ocnc2C)CC1 | 7.25 |

| Structure (SMILES) | hERG current change (%, negative = inhibition) at 10uM [%] |
| --- | --- |
| O=C(NCCOc1ccccc1)C1CCC(=O)N(Cc2ccc(Cl)cc2)C1 (stereo not shown) | -31.2 |
| O=C(NNC(=O)C1CC=CCC1)c1ccccc1O (stereo not shown) | -4.58 |
| Cc1cccc(-c2nnc(SCC#N)n2-c2cccc(Cl)c2)c1 | -62.5 |
| C/C(=N/NC(=O)CNC(=O)C1COc2ccccc2O1)c1ccc2c(c1)OCCO2 (stereo not shown) | -1.69 |
| Cc1ccc(NC(=S)N(CCCN2CCC(C)CC2)Cc2ccco2)cc1 | -72 |
| O=C(/C(=C/c1ccccc1Cl)c1ccccc1)N1CCOCC1 | -3.84 |
| O=C(NC1CCC(=O)N(CCOc2ccccc2)CC1)OCc1ccccc1 (stereo not shown) | -30.2 |
| O=C(O)/C=C/C(=O)Nc1ccc(Cl)cc1C(=O)c1ccccc1 | -7.6 |
| O=C(CN(Cc1ccco1)C(=O)Cn1nnc(-c2cccs2)n1)NCC1CCCO1 (stereo not shown) | 6.63 |
| COCCNC(=S)N(CCCN(C)C)Cc1cc2cc3c(cc2[nH]c1=O)OCCO3 | 24.9 |
| C=CC1CN(C(=O)OCC(Cl)(Cl)Cl)C2CC3c4ccc(OC)cc4NC3C3CC1C2CO3 (stereo not shown) | -7.61 |
| O=C(CN1CCN(c2ccc(F)cc2)CC1)NCc1ccc(F)cc1 | -43.9 |
| COC(=O)Cn1c2nc3ccccc3nc2c2cccc(C)c21 | 9.86 |
| CCOC(=O)C1CCN(C(=O)c2cc(S(=O)(=O)N3CCCCCC3)ccc2OC)CC1 | -50.8 |
| CN1CCN(CCc2nc3cc(NC(=O)COc4ccc(Cl)cc4)ccc3n2C)CC1 | -61 |
| N=C(N)c1c(O)n(C2CCCCC2)c(=O)n(C2CCCCC2)c1=O | 18.5 |
| N#CC1=C(N)Oc2n[nH]c(-c3ccccn3)c2C1c1c(F)cccc1Cl (stereo not shown) | -3.23 |
| NC(=O)c1ccc(C(F)(F)F)n(Cc2c(Cl)cccc2Cl)c1=O | 25.1 |
| Cc1onc(-c2ccccc2)c1C(=O)N/N=C/c1ccc(O)c([N+](=O)[O-])c1 | 9.34 |
| Cl.NC(=NC1CCCCC1)c1ccc([N+](=O)[O-])cc1 | -57.2 |
| CCCCn1c(SCc2c(C)noc2C)nc2cc(S(N)(=O)=O)ccc21 | -43.1 |
| Oc1ccc(O)c(/C(=N/Nc2ccccc2)c2ccccc2)c1 | 11 |
| Cc1ccc(OCCn2cccc2/C=C2/C(=O)NC(=O)N(Cc3ccco3)C2=O)cc1 | -0.631 |
| Cc1c(N=Nc2c(O)n(C)c(=O)n(C)c2=O)c(=O)n(-c2ccccc2)n1C | 8.74 |

| Structure (SMILES) | hERG current change (%, negative = inhibition) at 10uM [%] |
| --- | --- |
| O=C(NCCc1nc2ccccc2[nH]1)c1cc([N+](=O)[O-])cc([N+](=O)[O-])c1 | -8.57 |
| Cc1cc(C)c2nc(N(CCCN(C)C)C(=O)c3ccc(S(=O)(=O)N4CC(C)OC(C)C4)cc3)sc2c1.Cl (stereo not shown) | -33.7 |
| CCC(NC(=O)CNC(=O)CNC(=O)c1ccc(Cl)cc1Cl)c1ccc(C)cc1 (stereo not shown) | 22.2 |
| CCOC(=O)CCc1c(C)nc(SCc2ccc(C(=O)O)cc2)c(C#N)c1C | -11.7 |
| O=C(NCC1CCN(C(=O)c2ccc([N+](=O)[O-])cc2)CC1)C(=O)Nc1ccccc1 | -36.8 |
| C/C(=N/OC(=O)c1c(F)cccc1F)c1nccs1 | 3.34 |
| CC(C)C[C@H](NC(=O)c1nc[nH]c1C(=O)NC1CCN(C(=O)OC(C)(C)C)CC1)C(=O)OCc1ccccc1 | 3.48 |
| Cc1ccc(C)c(Cn2nnc3c(=O)[nH]c(C4CCN(C(=O)c5cccs5)CC4)nc32)c1 | -66.5 |
| O=c1[nH]nc(Cc2ccc([N+](=O)[O-])cc2)c2ccccc12 | -70.2 |
| CCN(CC)S(=O)(=O)c1ccc(N2CCN(C)CC2)c(NC(=O)CSCC(=O)Nc2cccc(C)c2)c1 | -13 |
| CCC[N+](CC#Cc1ccccc1)(CCC)CC(=O)c1ccc(Cl)cc1 | -67.4 |
| O=S(=O)(NCc1cccnc1)c1ccc(Cl)c(Cl)c1 | -10.9 |
| CC(C)(CC(=O)O)CC(=O)N1CCCN(c2nccc(C(F)(F)F)n2)CC1 | 17.8 |
| CCOC(=O)C1(Cc2ccccc2)CCN(Cc2ccc3c(c2)OCCO3)CC1 | -33.1 |
| CC(=O)N1CCC(=NNc2ccnc3cc(Cl)ccc23)CC1 | -22.2 |
| O=C(Nc1nnc(COc2ccc(Cl)cc2)s1)c1cccs1 | -6.91 |
| N#Cc1nccnc1N1CCN(C(=O)Nc2ccccc2)CC1 | 5.22 |
| CC(C)C(=O)Nc1nnc(SCC(=O)NC2CC2)s1 | 12.8 |
| C[C@H]1CN=C(N(C)C)N1CC1CCCCC1 | 7.73 |
| COc1ccc(S(=O)(=O)N2CCC(C(=O)Nc3ccccc3N3CCCCC3)CC2)cc1OC | 3.04 |
| O=C(NCc1ccco1)/C(=C\C=C\c1ccccc1)NC(=O)c1ccco1 | -38.3 |
| O=C(CCc1ccccc1)Nc1ccccc1C(=O)NCc1ccco1 | 0.64 |
| CCCCNC(=O)/C(C#N)=c1\s/c(=C\c2ccccc2OC(F)F)c(=O)n1CCCOC | 22.6 |
| Cc1cccc(CN2CCc3c([nH]c4ccccc34)C2CC(C)C)n1 (stereo not shown) | -3.98 |

| Structure (SMILES) | hERG current change (%, negative = inhibition) at 10uM [%] |
| --- | --- |
| Cn1c(CCN2CCCC2)nc2cc(NS(=O)(=O)c3ccccc3)ccc21 | -40.9 |
| O=C(NC1CCCc2c1cnn2-c1cc(F)cc(F)c1)c1ccccn1 (stereo not shown) | -52.4 |
| Cc1ccc(C2=NN(S(C)(=O)=O)C(c3ccc4c(c3)OCO4)C2)cc1 (stereo not shown) | -2 |
| N#Cc1ccc(Oc2ccc(NC(=O)C3CC=CCC3C(=O)O)cc2)cc1 (stereo not shown) | 12.9 |
| COc1ccc(OC)c(NC(=O)CSc2nnc(C3CCCCC3)n2N)c1 | -17.4 |
| NC(=O)c1nc(-c2ccco2)nc2c1[nH]c(=O)n2-c1ccc(Cl)c(Cl)c1 | -9.13 |
| CCOc1ccccc1-n1nnnc1SCC(=O)NCc1ccco1 | 5.25 |
| O=C(CN(C(=O)CCC(=O)Nc1nccs1)c1ccc(F)cc1)NCc1ccc(F)cc1 | 16.8 |
| Cc1ccc(C(=O)N/C(=C\c2cccnc2)c2nc3ccccc3[nH]2)cc1 | -19.7 |
| CC(C)(C)c1ccc(C(=O)N/C(=C\c2cccs2)C(=O)N2CCOCC2)cc1 | -7.22 |
| Cc1ccc2oc(=O)c3cc(C(=O)NCCCN4CC(C)CC(C)C4)sc3c2c1 (stereo not shown) | -49.2 |
| O=C(CN(Cc1ccccc1Cl)C(=O)c1csnn1)NCc1ccc2c(c1)OCO2 | -51.4 |
| COc1cc(C(C)=O)ccc1OC(=O)c1cc2cccc(OC)c2oc1=O | 2.53 |
| COc1ccc([N+](=O)[O-])cc1N/C(=N/S(=O)(=O)c1ccccc1)c1ccccc1 | -57.8 |
| Cc1ccc(Nc2ncc3c(n2)CC(C)(C)CC3=O)cc1 | -10 |
| CC(NC(=O)CCNS(=O)(=O)c1cccc2nsnc12)c1ccccc1 (stereo not shown) | -8.74 |
| CC(C(=O)Nc1nccs1)c1ccc([N+](=O)[O-])cc1 (stereo not shown) | -72 |
| COc1cccc(N(CC(=O)NCc2ccccc2)C(=O)CCC(=O)Nc2nccs2)c1 | 10.8 |
| Cc1cccc(NC(=O)NCC(c2ccc(F)cc2)N2CCN(C)CC2)c1 (stereo not shown) | -42.6 |
| Cc1cc(C)c(NC(=O)c2cn3c4c(c(N5CCN(C)CC5)c(F)cc4c2=O)OCC3C)c(C)c1 (stereo not shown) | -51.7 |
| N#C/C(=C(/O)COC(=O)c1cccnc1Cl)c1nc2ccccc2[nH]1 | 25.6 |
| Cc1ccccc1NC(=O)CN1C(=O)NC(C)(c2ccc3c(c2)OCO3)C1=O (stereo not shown) | 9.53 |
